Bioassay records as filed in PubChem.
NS1 function inh: inhibitors of influenza NS1 protein function; 0.4% of 270,000 active; Potency, µM (top dose mostly 46.1 µM), inactives show at the top dose activity, positive = more growth; further: potency means the concentration at half of the fitted maximal effect; actives are rising curves; nearly all actives have a fitted effect of over 50% in size
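In this qHTS, NS1 from influenza A is expressed in budding yeast, where it slows growth. Cells are switched from glucose to 2% galactose medium (pH 6.0, -URA), treated with compound, and growth recovery is read at OD600.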
SARS PLpro yeast-1: inhibitors of SARS-CoV papain-like protease in yeast; S. cerevisiae expressing SARS-CoV PLpro, growth rescue; Potency, µM (series often up to 32.9 µM), for inactives: top-dose activity, positive = growth rescue, usual class: activators; 0.19% of 330,000 active; further: potency means the concentration at half of the fitted maximal effect; 0% is about no effect; nearly all actives have a fitted effect of over 55% in size
FBPA Giardia inh: Giardia lamblia aldolase inhibition; A8B2U2; purified Giardia FBPA; Potency, µM (top dose mostly 59.6 µM), without a hit: top-dose activity, negative = inhibition, actives largely listed as inhibitors; 0.71% of 290,000 active; active means well fitted curve in the direction sought with a large enough effect; inconclusive means small, poorly fitted or top-dose-only effect, or another doubt; inactive means no such curve, though single readings can be large; an effect the other way counts as inactive or inconclusive; further: potency means the concentration at half of the fitted maximal effect; on the % scale 0 is the no-effect control and ±100 the full control effect; nearly all actives have a fitted effect of over 55% in size
Target sequence (A8B2U2 whole entry, looked up): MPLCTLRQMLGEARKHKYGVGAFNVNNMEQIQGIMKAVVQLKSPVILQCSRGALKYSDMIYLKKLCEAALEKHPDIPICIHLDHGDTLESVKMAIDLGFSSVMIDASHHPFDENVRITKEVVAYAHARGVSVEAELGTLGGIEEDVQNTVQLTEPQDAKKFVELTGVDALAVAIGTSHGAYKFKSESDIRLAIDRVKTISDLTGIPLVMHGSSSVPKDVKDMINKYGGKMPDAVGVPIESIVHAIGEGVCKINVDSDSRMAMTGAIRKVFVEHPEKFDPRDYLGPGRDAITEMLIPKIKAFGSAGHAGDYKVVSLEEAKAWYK
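Giardia FBPA (40 nM reagent) was preincubated 10 min at RT with compound (up to 57.5 uM final), then substrate plus GAPDH/TPI/NAD/arsenate coupling system with diaphorase/resazurin was added; resorufin fluorescence (525/598 nm) was read after 20 min.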
AmpC inh detg: inhibitors of E. coli AmpC beta-lactamase with detergent; AmpC hydrolysis of nitrocefin, absorbance 480 nm, 0.01% Triton; 0.041% of 370,000 active; Potency, µM (doses to about 114 µM), for inactives: top-dose activity change, negative = inhibition, hits mostly inhibitors; P00811; active means well fitted curve in the direction sought with a large enough effect; inconclusive means small, poorly fitted or top-dose-only effect, or another doubt; inactive means no such curve, though single readings can be large; an effect the other way counts as inactive or inconclusive;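 further: potency means the concentration at half of the fitted maximal effect; 0% = no-compound wells and -100% = no-enzyme wells; nearly all actives have a fitted effect of over 25% in size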
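20 mM phosphate pH 7.0 + 0.01% (detergent screen) or 0.0001% Triton X-100; 5.3 nM AmpC reagent; cpd preinc 15 min RT; nitrocefin (800 uM stock) to start; A480 q20 s × 4 min; Activity was normalised to no-enzyme and no-compound control wells.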
AmpC inh no detg: AmpC beta-lactamase inhibition without detergent; P00811; AID 485341; 0.52% of 330,000 active; Potency, µM (titrated, usually from 57.1 µM), inactives show at the top dose activity change, negative = inhibition, actives largely listed as inhibitors; AmpC nitrocefin hydrolysis, absorbance 480 nm, 0.0001% Triton; active means well fitted curve in the direction sought with a large enough effect; inconclusive means small, poorly fitted or top-dose-only effect, or another doubt; inactive means no such curve, though single readings can be large; an effect the other way counts as inactive or inconclusive;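 further: potency means the concentration at half of the fitted maximal effect; plate controls were no compound for no effect and no enzyme for full effect; nearly all actives have a fitted effect of over 20% in size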
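AmpC (5.3 nM in the dispensed reagent) in 20 mM phosphate pH 7.0 with 0.01% (detergent screen) or 0.0001% Triton X-100 was preincubated with compounds for 15 min at room temperature. Nitrocefin was then added from an 800 uM solution, and hydrolysis was followed at 480 nm.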
Flu NS1 inh: influenza NS1 function inhibition validation. shares compounds with NS1 function inh. influenza NS1 function cell assay, 15-point titration. activity change, negative = inhibition, % at 32.9 µM. 1,400 tested, under 10 active. AID 492980; further: 0% is about no effect
SARS PLpro yeast-2: Rescues yeast growth by inhibiting SARS-CoV PLpro; shares compounds with SARS PLpro yeast-1; yeast expressing SARS-CoV PLpro, growth phenotype rescue; calls only; 19% of 1,000 active; AID 652038; call rule not given here
* = called active by the depositor; i = inactive; ? = inconclusive; . = no result shown; + = active, no number. In the library only some 1.4% were active in any assay of this set; here they are far more common. Unless noted, the call rests on the fitted dose curve.

SMILES	NS1 function inh	SARS PLpro yeast-1	FBPA Giardia inh	AmpC inh detg	AmpC inh no detg	Flu NS1 inh	others
COc1ccc(S(=O)(=O)N2CCCC2C(=O)NCc2ccccc2Cl)cc1 (stereo not given)	-4.4%	0.7%	4.6%	-0.6%	4.9%	.
Cc1cc(C)c2sc(NNC(=O)c3ccc(S(=O)(=O)N4CCc5ccccc5C4)cc3)nc2c1	11.2µM*	7.94µM*	?	-19.1%	3.55µM*	5.7	SARS PLpro yeast-2=+
CN(Cc1cnccn1)C(=O)C1CCC(=O)N(CCc2ccccc2)C1 (stereo not given)	12.5%	6.8%	12.2%	-2.1%	-13.8%	.
CC(C)(C)OC(=O)N1CCC(CC2CC(c3cccc(Br)c3)=NO2)(C(=O)NCC2CCCCC2)CC1 (stereo not given)	?	0.7%	9.7%	1.4%	20.5%	-33.6
COc1ccc(OC(=O)c2ccncc2)cc1	?	?	7.3%	-8.6%	-12.3%	-2.5	SARS PLpro yeast-2=i
O=C(/C=C/c1ccco1)NC(=S)Nc1cc(-c2nc3ccccc3s2)ccc1Cl	10µM*	-1.4%	-0.2%	?	-55.7%	2.8
CCOc1c(/C=C(\C#N)C(N)=O)c2ccccc2n1CC	-13.2%	13.8%	1.1%	?	0.3%	.
O=C1CCCC2=C1C(c1ccc(Br)cc1)c1c([nH]c(=S)[nH]c1=O)N2 (stereo not given)	6.31µM*	9.1%	-5.7%	-8.1%	-50.4%	13.3
O=S(=O)(Nc1ncnc2c1oc1ccccc12)c1ccc(Cl)s1	1.12µM*	11.5%	15.0%	?	-17.9%	-1.4
O=C(CNc1ccc2c(c1)OCO2)N/N=C\c1cn(Cc2ccccc2)c2ccccc12	29.4%	0.5%	-17.1%	-8.6%	-41.9%	.
Cc1cccc(CC(Cc2nc3ccccc3[nH]2)c2nc3ccccc3[nH]2)c1 (stereo not given)	-19.4%	7.6%	-2.4%	1.8%	-26.2%	.
COc1cc(OC)c(NC(=O)c2ccccc2F)cc1Cl	.	-0.2%	-0.4%	-1.3%	-21.0%	.
COc1cc(NC(=S)N2CCC(C(O)(c3ccccc3)c3ccccc3)CC2)cc(OC)c1	4.47µM*	11.3%	3.1%	?	-0.1%	13.3
CNC(=O)NC1CCCc2ccccc21 (stereo not given)	7.3%	?	-11.4%	?	-6.6%	.	SARS PLpro yeast-2=i
CC(C)COc1ccc(-c2nn(-c3ccccc3)cc2C(=O)Nc2nccs2)cc1	11.2µM*	?	-1.1%	-0.5%	-21.0%	-0.1	SARS PLpro yeast-2=+
CN1OC2C(=O)N(c3ccccc3)C(=O)C2C1c1ccc(F)cc1 (stereo not given)	?	?	3.4%	-0.2%	67.3%	11.9	SARS PLpro yeast-2=i
CC(C)NC(=O)N1CCC2(CC1)CCN(C(=O)c1cccc(F)c1)CC2	.	.	6.1%	.	.	.
CCOC(=O)CSc1nc2c(sc(=S)n2Cc2ccco2)c(=O)n1-c1ccccc1	?	?	-5.9%	-11.8%	-23.7%	.	SARS PLpro yeast-2=i
